Results as given in PubChem BioAssay (NCI).
This is part of a sample that, as a whole, favours compounds with a hit. Of some 83,000 tested, about 20% had one in any assay.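 Interpretation: 100, growth as untreated; towards 0, rising growth inhibition; 0, no net growth; 0 to -100, cell death. Compounds scoring below 10 were considered active.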 Activity calls are given as the source filed them.

These molecules were tested on MDA-MB-468 breast (assay: NCI-60 one-dose screen, 48 h (100 = growth as untreated, 0 = no growth, -100 = all killed)). Conditions: 10 µM unless noted.
O=C(CCl)N1CCCc2ccccc21 was tested, and the growth was 80.9% (inactive).
With CCN(CC)CCCN1C(=O)c2c(c(C)c3c(oc4ccc(O)cc43)c2C)C1=O the growth was 75.7% (inactive).
O=[N+]([O-])c1ccc2c(c1)Cc1cc(F)ccc1-2 was tested, and the growth was 53.9% (inactive).
For O=Cc1ccc(O)c(O)c1, the growth was 93.4% (inactive).
In the case of C#C[C@@]1(O)[C@@H](CO)O[C@@H](n2cc(-c3ccco3)c3c(N)ncnc32)[C@@H]1O, the growth is reported as 49.5% (inactive).
Cc1ccc(CSCc2ccc(C(=O)NC3CC3)o2)cc1 was tested, and the growth was 49.2% (inactive).
For O=C1Nc2ccccc2/C1=C/c1cccn1C(=O)c1ccc(Cl)s1, the growth was -16.5% (active).
In the case of Nc1c(N)c2ccccc2c2ccccc12, the growth is reported as 103% (inactive).
With [O-]/[N+](=C\c1ccccc1)CC1(O)CCCCC1 the growth was 108% (inactive).
With O=S(Cc1ccccc1)/C(=C/NC(=S)Nc1cc(Cl)ccc1Cl)c1ccccc1 (stereo not given) the growth was 106% (inactive).
In the case of Cc1cc2nc3ccc(N=Nc4ccc(N(C)C)cc4)cc3n(-c3ccccc3)c-2cc1=N, the growth is reported as -89.4% (active).
COc1cccc(/C=C/c2c(C(=O)O)cccc2[N+](=O)[O-])c1OC was tested, and the growth was 108% (inactive).
For COc1cc(C2C3=C(COC3=O)Nc3cc4c(cc32)CCC4)cc2c1OCO2 (stereo not given), the growth was -8.49% (active).
With O=C1/C(=C/c2ccccc2[N+](=O)[O-])Oc2ccc(O)cc21 the growth was 20.3% (inactive).
CCCCCCCC(=O)OCC/C=C/C1OC1C1OC(=O)/C=C\C=C\C(=O)N(C(C)=O)C(=O)/C=C(/C)CCC2OC2C1OC(=O)NC(C)=O (stereo not given) was tested, and the growth was -3.75% (active).
With CCCCC/C=C/C(C)=C/C1CC(C)C/C=C/CCC(O)C(OC(N)=O)CCC(C)CC(O)C(C)C(=O)O1 (stereo not given) the growth was 94.9% (inactive).
CCCCCCNC(=O)Oc1ccc(/C(=C(/C)Cc2ccc(OC)cc2)c2ccc(OCCCN(C)C)cc2)cc1 was tested, and the growth was -17.3% (active).
In the case of COc1ccc2c(c1)C=C1CSCC3=Cc4cc(OC)ccc4OC13O2, the growth is reported as 21.3% (inactive).
With O=Cc1ccc2nc(C(Cl)(Cl)Cl)ccc2c1 the growth was 95.2% (inactive).
C=CCn1c(SCC(=O)Nc2ccc(C(=O)/C=C/c3ccc(Cl)cc3)cc2)nnc1-c1cc(-c2ccccc2)nc2ccccc12 was tested, and the growth was 61.6% (inactive).
For O=C1[C@@H]2Cc3c([nH]c4ccccc34)[C@H](c3c(Cl)cccc3Cl)N2C(=O)CN1C1CCN(CC2CCCCC2)CC1, the growth was 47.8% (inactive).
With Cc1ccccc1Cn1cnc2ccc(-c3cc(NC(=O)c4ccc(NC5CCN(C)CC5)cc4)n[nH]3)cc21 the growth was 94.5% (inactive).
CC(=C(c1ccc(OCCN(C)C)cc1)c1ccc(OCCN(C)C)cc1)c1ccc(Cl)cc1 was tested, and the growth was -81.1% (active).
CC1=C(C(=O)OCC2CCN(C(=O)OC(C)(C)C)CC2)[C@H](c2cccc(Br)c2)C2=C(CC(C)(C)CC2=O)N1 was tested, and the growth was 29.7% (inactive).
For COc1ccc(-c2no[n+]([O-])c2Nc2ccccc2Br)cc1, the growth was 93.3% (inactive).
With O=C1C(SCc2ccccc2)=C(Cl)CN1c1ccccc1 the growth was 79.7% (inactive).
COC(=O)C1CCCN1C(=O)[C@@H]1CCCN1C(=O)[C@H](Cc1c[nH]c2ccccc12)NC(=S)Nc1cc(C(F)(F)F)cc(C(F)(F)F)c1 (stereo not given in full) was tested, and the growth was 44.3% (inactive).
CCN1CCN(c2nc(NCCCNc3ccnc4cc(Cl)ccc34)c3ccccc3n2)CC1 was tested, and the growth was 29.1% (inactive).
For OCC1OC(n2cnc3c(=S)nc[nH]c32)C(O)C1O (stereo not given), the growth was -6.42% (active).
For COc1cc(C(=O)N2CCN(c3cc4c(cc3F)c(=O)c(C(=O)NO)cn4C3CC3)CC2)cc(OC)c1OC, the growth was 95.8% (inactive).
With O=C1c2c(c3c4cc(O)ccc4oc3c3[nH]c4ccccc4c23)C(=O)N1O the growth was -48.7% (active).
For O=C(/C=C/c1cc2ccccc2[nH]c1=O)c1ccc(O)cc1, the growth was 0.877% (active).
With O=C(O)c1ccc(-n2cc(/C=N/Nc3ccc(Cl)cc3)c(-c3ccc(F)c(F)c3)n2)cc1 the growth was 83.2% (inactive).
In the case of O=C1C=CC(=O)N1C1c2ccccc2-c2ccccc21, the growth is reported as 66.9% (inactive).
In the case of O=C(NCCCCO)c1cncnc1Nc1ccc2c(ccn2Cc2cccc(F)c2)c1, the growth is reported as 67% (inactive).
In the case of CC(=O)Nc1cccc(NC(C)=O)n1, the growth is reported as 99.3% (inactive).
With COc1ccc(C(=O)/C=C/c2cc3c(c(OC)c2)OCC(=O)N3)cc1 the growth was 42.3% (inactive).
For Cc1c(C(N)=O)sc2ncn(Cc3ccccc3)c(=O)c12, the growth was 99% (inactive).
For CCN(CC)CCCNCCCNc1cc(OC)cc2cccnc12, the growth was -10.4% (active).
For O=C1c2c(c3c4ccccc4[nH]c3c3ccc4ccccc4c23)C(=O)N1CCN1CCCCC1, the growth was -0.798% (active).
